Bioassay records from PubChem BioAssay.
A selection: hits, their analogues and other compounds. The true share with any hit is near 28%.
CYP2C19 activ – human CYP2C19 activators, primary screen, biochemical, luminescence; AID 1025, 2008; activation factor at 5 µM; recombinant CYP2C19, luciferin-H EGE luminescence; stronger effect = higher value; 0 = fully inhibited enzyme, 1 = untreated enzyme; 96,000 tested, under 10 active;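 active = activation factor of at least 2 at 5 µM in the primary screen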;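 also: 0 = wells with 2.5 mM tranylcypromine and 1 = vehicle-only wells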
Target sequence (P33261 whole entry, looked up): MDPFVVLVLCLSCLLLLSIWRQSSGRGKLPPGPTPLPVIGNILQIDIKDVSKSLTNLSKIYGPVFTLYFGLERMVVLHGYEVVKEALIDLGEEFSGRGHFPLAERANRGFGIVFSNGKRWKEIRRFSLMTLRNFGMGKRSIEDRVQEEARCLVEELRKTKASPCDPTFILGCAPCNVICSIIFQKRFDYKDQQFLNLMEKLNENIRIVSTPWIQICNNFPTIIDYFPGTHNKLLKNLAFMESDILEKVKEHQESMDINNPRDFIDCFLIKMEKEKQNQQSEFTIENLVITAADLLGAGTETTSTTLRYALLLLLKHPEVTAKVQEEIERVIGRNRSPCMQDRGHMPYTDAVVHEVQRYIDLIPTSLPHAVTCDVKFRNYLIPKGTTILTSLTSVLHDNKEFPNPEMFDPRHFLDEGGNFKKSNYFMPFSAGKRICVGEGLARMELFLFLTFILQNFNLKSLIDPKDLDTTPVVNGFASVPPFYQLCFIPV
CYP2C9 act – human CYP2C9 activators, primary screen, biochemical, luminescence; Cytochrome P450 2C9 (Homo sapiens), P11712; recombinant CYP2C9, luciferin-H conversion; stronger effect = higher value; factor 1 = untreated enzyme, 0 = blocked; activation factor at 5 µM; hit rate 1.4% among 96,000; AID 1024, 2008;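 active = activation factor of 2 or more for CYP2C9 at a 5 µM dose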;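 also: 0 = sulfaphenazole-blocked wells and 1 = vehicle-only wells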
PTK2B oligo ant – antagonists of Pyk2 self-association, primary screen, Q293 cells, FERM NanoBiT luminescence, HTS | AID 1347419, 2020 | z-score (the deposit names both 25 µM and 10 µM) | stronger effect = lower value | Protein-tyrosine kinase 2-beta (Homo sapiens), Q14289 | hit rate 0.83% among 99,000;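 active = Z-score of -3 or lower, scaled per plate to the spread of control and sample wells; inactive = z-score above -3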;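 also: negative z-score means lost luminescence so less FERM oligomerization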
CYP2C9 inhib – blockers of cytochrome P450 2C9 activity – biochemical, luminescence, ADME assay, primary screen; P11712; CYP2C9 Supersomes, luciferin-H conversion; inhibition, % at 5 µM; hit rate 20% among 96,000; AID 777, 2007;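 active = blocking of liver enzyme CYP2C9 beyond about 50% at 5 µM, limit read from the data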
CYP2C19 inhib – blockers of cytochrome P450 2C19 activity – biochemical, luminescence, ADME assay, primary screen; P33261; CYP2C19 Supersomes, luciferin-H EGE luminescence, 30 min; inhibition, % at 5 µM; hit rate 21% among 96,000; AID 778, 2007;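 active = CYP2C19 inhibition above a set limit at 5 µM in the primary screen, cut at about 50% in these data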;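 also: plate controls were negative control wells for no effect and 2.5 mM tranylcypromine positive control for full effect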
* = called active by the depositor; / = no result shown.

SMILES	CYP2C19 activ	CYP2C9 act	PTK2B oligo ant	CYP2C9 inhib	CYP2C19 inhib
O=C(c1cccn(Cc2ccc(Cl)c(Cl)c2)c1=O)N1CCOCC1	1.1	1.1	-0.25	-11.4	-9.5
COc1nc(Nc2ccc(C(C)=O)cc2)nc(OC)n1	0.5	0.5	0.95	50.6*	50.6*
Cc1cc(-c2nnco2)c(C)n1-c1ccc(F)cc1	0.4	0.9	2.01	10.0	58.0*
CS(=O)(=O)N(CC(=O)N/N=C/c1cc([N+](=O)[O-])ccc1Cl)c1ccccc1	1	1.1	-0.13	-8.0	-1.9
Cc1cc2nn(-c3ccccc3)nc2cc1NC(=O)c1cccs1	1.1	1.1	-1.95	-12.2	-9.2
CC1=C(C(=O)OC(C)C)C(c2ccccc2Cl)CC(=O)N1 (stereo unspecified)	0.1	0.9	-0.57	7.3	86.7*
O=C(CNS(=O)(=O)c1ccc(Br)s1)NCC1COc2ccccc2O1 (stereo unspecified)	0.8	0.4	0.78	64.0*	22.5
O=C(CSc1ncccn1)N1CCN(Cc2ccccc2)CC1	/	/	-0.11	/	/
S=c1nn[nH]n1C12CC3CC(CC(C3)C1)C2	1.2	0.9	0.33	8.3	-21.1
NC(=O)C(F)(F)C12OC3C4C5CC(C6C5C3C61)C42 (stereo unspecified)	0.9	1.1	1.99	-9.8	5.6
O=C(CSc1nnc(-c2ccc(OC(F)F)cc2)o1)NC(=O)NCc1ccco1	1.1	1	0.87	-2.6	-12.7
CC1CCN(c2nc3c(c(=O)[nH]c(=O)n3C)n2CCSc2nc3ccccc3o2)CC1	1	0.9	/	11.3	2.0
Oc1ccccc1C1=Nc2nc3ccccc3n2C(c2ccccc2)C1 (stereo unspecified)	0.1	0	-0.22	98.7*	92.4*
Cc1ccc(-c2nc(-c3ccccn3)no2)cc1	0.1	0.4	-0.75	58.0*	87.4*
Cc1cc(C)n(C(=O)CSc2nnc(SCC(=O)n3nc(C)cc3C)s2)n1	1.2	1.1	-0.43	-14.8	-19.7
CCCCCCCCCS(=O)(=O)N/N=C/c1cccc([N+](=O)[O-])c1	0.8	0.3	0.3	67.9*	21.8
CCOc1cc(-c2nc(-c3ccc(C)nc3OC)no2)cc(OCC)c1OCC	0	0.2	0.15	76.4*	96.6*
O=C(CSc1nccn1Cc1ccccc1)NCc1ccccc1	0.1	0.4	1.08	56.5*	88.7*
Cc1ccc2c(CC(=O)N3CCN(S(=O)(=O)c4cccs4)CC3)coc2c1	0.1	0.2	0.22	79.6*	92.4*
Clc1ccc(CSc2nnc(CNc3cccc(Cl)c3)o2)cc1	0.5	0.7	0.38	25.1	52.6*
CCOC(=O)CSc1nnc(N)s1	0.9	0.9	0.59	14.7	12.4
O=C(Cn1nc(-c2cccc([N+](=O)[O-])c2)c2ccccc2c1=O)Nc1cccnc1	1	0.2	-0.21	75.4*	-0.5
CCC(C)NC(=O)CS(=O)Cc1nc(-c2cccc(OC)c2)oc1C (stereo unspecified)	0.9	0.8	/	16.9	14.2
O=C(NC1CCCc2ccccc21)C1CCCN(S(=O)(=O)c2cnc[nH]2)C1 (stereo unspecified)	0.1	0.4	/	59.7*	91.6*
Cc1ccccc1Oc1ncnc2sccc12	0.6	1.1	-0.25	-11.8	35.8
SMILES	CYP2C19 activ	CYP2C9 act	PTK2B oligo ant	CYP2C9 inhib	CYP2C19 inhib
COc1ccccc1NC(=S)N(CCc1c(C)[nH]c2ccccc12)Cc1cccs1	0.4	0.6	/	36.1	58.2*
COc1ccc(-c2nnc3ccc(SCC(=O)N4CCCCCC4)nn23)cc1OC	1	0.7	/	26.6	3.6
CC(Sc1nnc(-c2ccc(O)cc2)o1)C(=O)Nc1cccc2ccccc12 (stereo unspecified)	0.3	0.9	-0.87	14.5	72.0*
Cc1cc(C)nc(NC(=O)CN2C(=O)c3ccccc3C2=O)n1	1.1	1.2	1.65	-22.7	-6.4
Cc1ccc(S(=O)(=O)N2CCCN(S(=O)(=O)c3ccc(C(F)(F)F)cc3)CC2)cc1	0.7	2.5*	0.24	-148.7	33.1
CCC(C)(NC(=O)c1ccc(=O)[nH]c1)C(=O)NC1CCCC1 (stereo unspecified)	1.1	1.1	/	-8.4	-7.0
O=C(N/C(=C\c1ccc(Br)cc1)c1nc2ccccc2[nH]1)c1ccco1	0.6	0.9	-0.39	13.9	43.4
C/C(=N/NS(=O)(=O)c1ccc(F)cc1)c1ccc(NC(=O)c2ccc(C)o2)cc1	0.5	0.1	3.2	94.9*	45.4
COc1ccc(C(C)=O)c(Oc2nc(CN3CCOCC3)nc3scc(-c4cccs4)c23)c1	0.6	0.5	-0.4	51.2*	43.7
O=C(NCCc1ccc(Cl)cc1)C1CCC(=O)N1C1CCCC1 (stereo unspecified)	0.7	2.3*	0.01	-134.0	26.2
Cc1ccc(NC(=O)CNC(=O)c2cccs2)cc1S(=O)(=O)Nc1ccc(Cl)cc1	/	/	-2.28	/	/
C=CCc1c(OC(C)=O)c2ccccc2n(C)c1=O	/	/	-0.45	/	/
CCOc1ccc(OCC)c(S(=O)(=O)N2CCCCC2)c1	0.2	0.6	-1.14	39.5	80.9*
CC(C(=O)NCc1ccccc1)N(CCN1CCOCC1)C(=O)c1snc(C(N)=O)c1N (stereo unspecified)	0.9	1.1	/	-10.8	8.2
c1ccc(-c2ccc(-c3ccccn3)nn2)nc1	0.4	0.8	/	17.8	55.6*
CC(=O)C1=C(C)Nc2cc(C(F)(F)F)ccc2S1	0.4	0.6	-0.23	36.5	60.0*
Cc1cc(F)ccc1S(=O)(=O)Nc1ccccc1C(=O)Nc1ncn[nH]1	0.1	0.6	-1.68	40.5	94.0*
C=CCOC(=O)C1=C(C)NC(=O)NC1c1cn(-c2ccccc2)nc1-c1cccs1 (stereo unspecified)	0.3	0.2	-2.59	78.6*	68.2*
Cc1nn(-c2ccccc2)c2sc(C(=O)OCC(=O)N3CCCCC3)cc12	1	1	0.41	-4.9	-2.3
N#Cc1c(N)n[nH]c1CCCN	1.1	0.9	0.27	14.2	-10.5
CCOC(=O)c1cc(C)sc1/N=C/C1=C(O)CCCC1=O	/	/	-0.28	/	/
CCCc1ccc(Oc2cn[nH]c2-c2ccc(O)c(C)c2O)cc1	0	0	-3.52*	98.6*	98.2*
COCCCNC(=O)CCc1nc2cccnc2n1Cc1ccccc1	0.9	0.8	0.75	15.1	5.9
